Screens (PubChem)
Sampled rows, rich in hits. Any-hit rate of the full collection: about 9.4%.
Rab9 promoter act: Rab9 promoter activation; Huh7 Rab9 promoter-luciferase reporter, luminescence, 24 h; Potency, µM (series often up to 9.22 µM), for inactives: top-dose activation, negative = inhibition, usual class: activators; 320,000 tested, 2.8% active; also: % of control where 0% means no effect; nearly all actives have a fitted effect of over 60% in size
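Measured in stably transfected Huh7 cells bearing a Rab9 promoter–luciferase construct: 24 h compound treatment at 37 °C, followed by luminescence detection.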
ELG1 repair inh: blocks ELG1-dependent DNA repair in HEK293T cells; 330,000 tested, 2.3% active; AID 504467; HEK293T ELG1-luciferase reporter, luminescence, 16 h; DNA damage induced by 5-fluorouridine; Potency, µM (highest dose often 46.1 µM), for the others: top-dose activity change, negative = inhibition, most hits filed as inhibitors; also: % is scaled to controls: 0 for no effect and ±100 for the full control effect; nearly all actives have a fitted effect of over 55% in size
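Cells (2,000 per well) received 5-fluorouridine plus test compound or DMSO and were incubated 16 hr at 37 °C, 5% CO2. Luciferase activity was read by luminescence 30 min after ONE-Glo addition; signal suppression marked inhibition of damage-induced ELG1 function.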
NPC1 prom act: NPC1 promoter activation; 320,000 tested, 2.4% active; Huh7 NPC1 promoter luciferase reporter, 24 h; Potency, µM (doses to about 9.22 µM), without a hit: at the highest dose activation, hits mostly activators; also: % of control where 0% means no effect; nearly all actives have a fitted effect of over 60% in size
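Luminescence read-out of NPC1 promoter-driven luciferase in stably transfected Huh7 cells; compounds delivered in DMSO and left 24 h at 37C, 5% CO2, qHTS titration format.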
ELG1 genotoxic: inducers of genotoxicity in HEK293T ELG1-luciferase cells. HEK293T ELG1-luciferase reporter, luminescence, 16 h. Potency, µM (titrated, usually from 46 µM), inactives show at the highest dose activity change, positive = activation, hits mostly activators. 330,000 tested, 1.3% active; also: % of control where 0% means no effect; nearly all actives have a fitted effect of over 60% in size
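Genotoxic stress is detected as increased luminescence from luciferase-tagged ELG1 in HEK293T cells, measured with ONE-Glo after a 16 hr treatment at 37 °C.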
FLuc modulator: counter-screen for miR-21 project: firefly luciferase inhibitors or activators; P08659; purified FLuc, Km substrates, luminescence inhibition; Potency, µM (top dose mostly 57.5 µM), without a hit: top-dose activity change, negative = inhibition, actives largely listed as inhibitors; 360,000 tested, 6.9% active; AID 588342;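 also: plate controls were vehicle for no effect and reference inhibitor for full effect; nearly all actives have a fitted effect of over 55% in size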
Target sequence (P08659 whole entry, looked up): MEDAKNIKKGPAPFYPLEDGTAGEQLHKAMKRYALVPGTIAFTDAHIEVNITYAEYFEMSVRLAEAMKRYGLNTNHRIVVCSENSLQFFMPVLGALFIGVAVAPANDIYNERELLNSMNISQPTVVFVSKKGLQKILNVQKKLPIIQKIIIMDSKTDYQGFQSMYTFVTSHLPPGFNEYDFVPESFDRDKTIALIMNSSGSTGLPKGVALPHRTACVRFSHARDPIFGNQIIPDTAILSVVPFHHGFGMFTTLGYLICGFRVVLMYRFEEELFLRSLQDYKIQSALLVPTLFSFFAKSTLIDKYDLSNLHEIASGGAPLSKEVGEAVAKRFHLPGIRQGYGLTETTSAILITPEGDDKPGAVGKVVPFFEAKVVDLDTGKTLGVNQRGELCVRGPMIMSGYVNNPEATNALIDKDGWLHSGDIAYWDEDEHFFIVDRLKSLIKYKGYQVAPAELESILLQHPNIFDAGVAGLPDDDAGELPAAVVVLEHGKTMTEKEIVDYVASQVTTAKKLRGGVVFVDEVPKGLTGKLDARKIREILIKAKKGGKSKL
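Purified P. pyralis luciferase, 10 nM final, with Km-level 10 uM D-luciferin and 10 uM ATP in 50 mM Tris acetate pH 7.5, 10 mM Mg acetate, 0.01% Tween-20, 0.05% BSA; 6-point qHTS titration about 60 µM downward; luminescence read.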
SMN2 splice enh: increases expression of the SMN2 splice variant | HEK293 SMN2-luciferase splicing reporter, luminescence, 30-36 h | Potency, µM (titrated, usually from 46.1 µM), inactives show top-dose activity change, positive = activation, actives largely listed as activators | 210,000 tested, 2.8% active | AID 1458; also: % of control where 0% means no effect; nearly all actives have a fitted effect of over 55% in size
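HEK293 cells carry an SMN2 minigene-luciferase reporter in which exon 7 inclusion puts luciferase in frame. Cells were seeded at 2000 cells/well, attached for 10-12 hours, then exposed to compounds for 30-36 hours at 37C before ONE-Glo luminescence.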
* hit, by the source's call; [ ] = dose if it differs, or a comment. Calls follow the shape of the dose curve; as a rule, active = well fitted curve in the direction sought with a large enough effect; inconclusive = small, poorly fitted or top-dose-only effect, or another doubt; inactive = no such curve, though single readings can be large; an effect the other way counts as inactive or inconclusive. Potency is read from the fitted curve at half-maximal effect.

`CCOC(=O)c1sc(NC(=O)COc2ccc3c(c2)OCO3)nc1C` gave Rab9 promoter act 3%, ELG1 repair inh 10%, NPC1 prom act 0%, ELG1 genotoxic 0% and FLuc modulator 1%.
COc1ccccc1NC(=O)Nc1nnc(C(C)c2ccccc2)s1 (stereo not drawn) was read as Rab9 promoter act 0%, ELG1 repair inh 25%, NPC1 prom act 1%, ELG1 genotoxic 10% and FLuc modulator -16%.
C=CCn1c(C)cc(C(=O)COC(=O)c2cncc(Br)c2)c1C was read as Rab9 promoter act inconclusive, ELG1 repair inh inconclusive, NPC1 prom act 24%, ELG1 genotoxic 14% and FLuc modulator 1.9µM*.
`CSc1ccccc1C(=O)OCC(=O)N1CCCC1=O` gave Rab9 promoter act -4%, ELG1 repair inh 12%, NPC1 prom act 0%, ELG1 genotoxic 2% and FLuc modulator -2%.
Screening COc1ccc(NC(=S)c2ccc(N(C)C)cc2)cc1 returned Rab9 promoter act 1.3µM*, ELG1 repair inh inconclusive, NPC1 prom act 4µM*, ELG1 genotoxic inconclusive, FLuc modulator 2.1µM* and SMN2 splice enh 11µM*.
For COc1ccc(NC(=O)c2ccccc2NS(C)(=O)=O)cc1OC the results were Rab9 promoter act -5%, ELG1 repair inh 3%, NPC1 prom act -5%, ELG1 genotoxic -3%, FLuc modulator 17µM* and SMN2 splice enh -4%.
CCOc1ccc(C2C(C(=O)Nc3ccccc3OC)=C(C)Nc3c(C(=O)Nc4cccc(C)c4)cnn32)cc1 (stereo not drawn) was read as FLuc modulator 2%.
COc1ccc(C(=O)Nc2ccc(Cl)cc2C(=O)NCc2ccco2)cc1OC was read as Rab9 promoter act -4%, ELG1 repair inh 16µM*, NPC1 prom act -4%, ELG1 genotoxic -9%, FLuc modulator -2% and SMN2 splice enh -3%.
`CCC(=O)N1c2ccccc2CC1C(=O)NCc1cc(Br)ccc1OC` (stereo not drawn) gave FLuc modulator -1%.
`Cc1ccc(Nc2ncnc(-n3cccc3)n2)cc1Cl` gave Rab9 promoter act 3.2µM*, ELG1 repair inh inconclusive, NPC1 prom act inconclusive, ELG1 genotoxic inconclusive and FLuc modulator 2.7µM*.
CS(=O)(=O)c1ccc2nc(NC(=O)c3cc(-c4ccccc4)nn3-c3ccccc3)sc2c1 was read as Rab9 promoter act -2%, ELG1 repair inh 7.3µM*, NPC1 prom act -3%, ELG1 genotoxic -5%, FLuc modulator -7% and SMN2 splice enh -27%.
`CN1CCc2nc(NC(=O)c3cccc(S(=O)(=O)N4CCc5ccccc54)c3)sc2C1` gave Rab9 promoter act -3%, ELG1 repair inh -2%, NPC1 prom act 0%, ELG1 genotoxic 3%, FLuc modulator -11% and SMN2 splice enh 6%.
For COc1ccccc1NC(=O)c1cc2c(=O)oc3ccc(C)cc3c2s1 the results were FLuc modulator -1% and SMN2 splice enh 18%.
Screening CCOc1ccc(S(=O)(=O)N2Cc3ccccc3CC2C(=O)Nc2ccc(NC(C)=O)cc2)cc1 (stereo not drawn) returned FLuc modulator -11% and SMN2 splice enh -14%.
For O=C(NCc1cccnc1)C1CCN(C(=O)c2ccc(Cl)cc2Cl)CC1 the results were Rab9 promoter act -1%, ELG1 repair inh 12%, NPC1 prom act 0%, ELG1 genotoxic 0%, FLuc modulator 6% and SMN2 splice enh -24%.
Cc1nn(Cc2ccccc2Cl)c(Cl)c1C(=O)NCCc1ccccc1 was read as Rab9 promoter act 1.6µM*, ELG1 repair inh inconclusive, NPC1 prom act 4µM*, ELG1 genotoxic inconclusive, FLuc modulator 3.8µM* and SMN2 splice enh 11µM*.
